From PubChem BioAssay
IDH1 R132H inh: inhibitors of human mutant IDH1 R132H | IDH1-R132H enzyme, NADPH consumption, diaphorase/resazurin fluorescence | Potency, µM (top dose mostly 76.6 µM), hits mostly inhibitors | AID 602179 | 0.093% of 390,000 active | O75874; further: nearly all actives have a fitted effect of over 65% in size
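IDH1-R132H (0.5 ug/mL dispensed) in pH 7.5 Tris buffer was preincubated 30 min with compound, then given a substrate mix of 0.016 mM NADPH and 2 mM alpha-KG for 80 min at room temperature; remaining NADPH was read by diaphorase/resazurin fluorescence.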
D3 ag: D3 dopamine receptor (human) agonism; D3R DiscoveRx beta-arrestin cells, luminescence, 90 min; max activation, %; P35462; 0.58% of 410,000 active; AID 652048; in the data active means max activation above about 30%
Target sequence (P35462 whole entry, looked up): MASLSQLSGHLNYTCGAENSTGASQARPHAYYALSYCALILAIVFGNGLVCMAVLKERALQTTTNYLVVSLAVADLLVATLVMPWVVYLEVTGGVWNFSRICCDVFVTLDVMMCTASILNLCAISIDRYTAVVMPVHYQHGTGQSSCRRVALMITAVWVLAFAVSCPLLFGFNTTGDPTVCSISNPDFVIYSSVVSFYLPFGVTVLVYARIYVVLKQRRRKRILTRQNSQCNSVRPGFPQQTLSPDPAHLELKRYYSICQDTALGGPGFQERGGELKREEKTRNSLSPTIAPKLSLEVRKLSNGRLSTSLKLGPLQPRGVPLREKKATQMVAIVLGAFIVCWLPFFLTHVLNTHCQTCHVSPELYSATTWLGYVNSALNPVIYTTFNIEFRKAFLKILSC
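Cells at 1500/well, incubated overnight, then treated with pinned compounds (dopamine as control) for 90 min at 37 degrees C. DiscoveRx reagent added for 30 - 60 minutes at room temperature; luminescence read.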
a7 integrin act: integrin-mediated muscular dystrophy alleviation activation. alpha7betagal myoblasts, beta-gal FDG fluorescence, 48 h. AID 624291. Potency, µM (doses to about 38.3 µM), most hits filed as activators. 0.064% of 350,000 active; further: nearly all actives have a fitted effect of over 60% in size
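alpha7betagal+/- myoblasts (passage 13, 250/well) treated 48 h at 37C with compounds at 1:260 dilution of DMSO stock. Lysed, then beta-galactosidase activity read as FDG fluorescence (ex 480/em 540) after 30 min, with pre-read for autofluorescence.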
B2AR arrestin: agonists driving beta-arrestin recruitment to human beta2-adrenergic receptor. P07550. beta-arrestin recruitment to beta2AR, cell-based reporter. Potency, µM (series often up to 46.1 µM), usual class: activators. 0.02% of 330,000 active; further: nearly all actives have a fitted effect of over 65% in size
DRD3 antagonist: antagonists of human D3 dopamine receptor | P35462 | D3R cells, DiscoveRx beta-arrestin luminescence, antagonist mode; stronger effect = lower value | max response, negative = inhibition, % | 2.5% of 360,000 active | AID 652054; in the data active means max response below about -50%; inconclusive means no clear call, values can overlap the other calls
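Cells expressing the human receptor were seeded at 1500 cells/well, incubated overnight at 37 degrees C in 5% CO2, then exposed to library compounds with dopamine controls for 90 minutes at 37 degrees C before luminescent detection.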
Of the large screens only hits and unclear results are named; the others gave an inactive call; ! = not confirmed by another sample. Most compounds without a hit are left out; they make up all but 2.9% or so of the library. Unless noted, the call rests on the fitted dose curve; in most records, active means well fitted curve in the direction sought with a large enough effect; inconclusive means small, poorly fitted or top-dose-only effect, or another doubt; inactive means no such curve, though single readings can be large; an effect the other way counts as inactive or inconclusive.

COc1ccc(C(=O)Nc2ccccc2C(=O)Nc2cc(C)ccn2)cc1	DRD3 antagonist -63
CN1CCC(OC(c2ccccc2)c2ccc(Cl)cc2)C1 (configuration not stated)	DRD3 antagonist -73.7 (no result: B2AR arrestin)
O=C(NC1CCCCC1)C(c1ccco1)N(C(=O)c1csnn1)c1ccccc1 (configuration not stated)	none
O=C(C1CC(=O)N(c2ccccc2)C1)N1CCN(c2ccccc2F)CC1 (configuration not stated)	none
N#C/C(=N/Nc1ccc([N+](=O)[O-])cc1)C(=N)N1CCCCC1	DRD3 antagonist -54
CCC(=O)Nc1ccc2c(c1)nc(CCN1CCN(c3ccccc3)CC1)n2C	DRD3 antagonist -62
Cc1cc(C)c(C#N)c(SCC(=O)Nc2ccc(S(=O)(=O)Nc3onc(C)c3C)cc2)n1	DRD3 antagonist -54.2
CN(C)c1ccc(N=Nc2nc3ccccc3n2C)cc1	DRD3 antagonist -74
CCOC(=O)C1(CC2CC2)CCN(Cc2ccc(C(=O)OC)cc2)CC1	DRD3 antagonist -120
COc1ccccc1CNC(=O)c1ccc(-c2nc(CN3CCc4ccccc43)c(C)o2)cc1	none (no result: a7 integrin act, B2AR arrestin, DRD3 antagonist)
N#Cc1cc(-c2ccc(Cl)cc2)cn(Cc2c(Cl)cccc2Cl)c1=O	a7 integrin act inconclusive, DRD3 antagonist -50
COc1ccc(OCCCC(=O)Nc2cccnc2)cc1	DRD3 antagonist -90.1
C[C@H](CO)N1C[C@H](C)[C@@H](CN(C)S(C)(=O)=O)Oc2c(NC(=O)Nc3ccccc3)cccc2C1=O	none
COc1ccc(NC(=O)CCN2CCN(S(=O)(=O)c3ccc(C(C)C)cc3)CC2)cc1	DRD3 antagonist inconclusive
CCc1ccc(NCc2cc3ccc(OC)cc3n(CC(=O)Nc3ccccc3OC)c2=O)cc1	none (no result: a7 integrin act, B2AR arrestin, DRD3 antagonist)
CCOC(=O)c1cccc(OCC(O)CNCCOc2ccccc2F)c1 (configuration not stated)	DRD3 antagonist -55
COc1cc(C#Cc2c(-c3cncn3C)n(C)c3ccc(-c4ccc(OC)c(OC)c4)cc23)cc(OC)c1	D3 ag 70
COC(=O)c1sc(NC(=O)c2c(C)noc2C)nc1C	none
Cc1ccc(N2CCN(S(=O)(=O)c3ccc(F)c(C)c3)CC2)c(C)c1	DRD3 antagonist -51
CCOC(=O)N1CCc2c(sc(NCc3ccc(OC)c(Br)c3)c2C(=O)Nc2cc(OC)ccc2OC)C1	none (no result: a7 integrin act, B2AR arrestin, DRD3 antagonist)
CC(NC(=O)c1ccc2nc(CCc3ccccc3)oc2c1)c1ccccc1 (configuration not stated)	none (no result: a7 integrin act, B2AR arrestin, DRD3 antagonist)
CCn1c(O)c(N=NC(=O)CNC(=O)c2ccccc2F)c2ccccc21	DRD3 antagonist -74.3
Cc1cc(=O)oc2c(C)c(OCC(=O)NC3CCN(Cc4ccccc4)CC3)ccc12	none
CCN(CC)Cc1csc(C(N)=O)c1	DRD3 antagonist -52.8
O=C(Nc1ccc(F)cc1F)c1c(C(F)(F)F)ccnc1Oc1cccc(C(F)(F)F)c1	DRD3 antagonist -57.9
O=C(Cn1c(=O)c2cccn2c2cccnc21)NCCCN1CCN(c2ccc(F)cc2)CC1	a7 integrin act inconclusive, DRD3 antagonist -118
Cc1cc(OCC(=O)NC2CCN(Cc3ccccc3)CC2)c2c(C)cc(=O)oc2c1	DRD3 antagonist -63.4
COc1ccc(NC(=O)C(=O)NNC(=O)c2cccs2)c(OC)c1	DRD3 antagonist -73.0
O=C(C1CCCN(S(=O)(=O)c2ccc(Br)s2)C1)N1CCN(c2ccccc2F)CC1 (configuration not stated)	none (no result: a7 integrin act, B2AR arrestin, DRD3 antagonist)
CCN(CC)c1ccc(/C=C2/C(=O)c3ccc(C(=O)O)cc3C2=O)cc1	DRD3 antagonist -56
COc1ccccc1N1CCN(C(=O)Nc2cccc(Cl)c2)CC1	none
O=C(N/N=C/c1ccc(O)cc1O)c1ccncc1	D3 ag 42
CCCCn1c(=O)c2oc3ccccc3c2n(CC(=O)Nc2cccc(Cl)c2C)c1=O	none (no result: a7 integrin act, B2AR arrestin, DRD3 antagonist)
COc1ccc(Cl)cc1S(=O)(=O)Nc1cccc(-c2ccc(N3CCOCC3)nn2)c1	none (no result: a7 integrin act, B2AR arrestin, DRD3 antagonist)
O=C(OCc1nnc(-c2ccccc2Br)o1)c1ccco1	none
Cc1cccc(NCc2ccc(N(C)C)cc2)n1	none
C=CCNCCOCCOc1ccc(Cl)cc1C(C)(C)C	DRD3 antagonist -58
Cc1cccc(N2CCN(S(=O)(=O)c3cc(Cl)ccc3Cl)CC2)c1C	D3 ag 65 (no result: a7 integrin act, B2AR arrestin, DRD3 antagonist)
N/C(=N\NC(=O)c1ccccc1)c1cc2ccccc2oc1=O	none
CCCCCCSc1ccc(-c2nc3ccccn3c2NCCCC)cc1	D3 ag 82
CCCn1c(=N)c(C(=O)NC2CCCC2)cc2c(=O)n3cc(C)ccc3nc21	none (no result: a7 integrin act, B2AR arrestin, DRD3 antagonist)
CCCn1c(=O)c2sccc2n2c(CCCC(=O)Nc3ccc(Oc4ccccc4)cc3)nnc12	none (no result: a7 integrin act, B2AR arrestin, DRD3 antagonist)
COc1ccc(N2CCN(CCCNC(=O)Cn3c(=O)c4cccn4c4ccccc43)CC2)cc1	DRD3 antagonist -60
Cc1ccc(-c2nnc(COC(=O)c3ccco3)o2)cc1	DRD3 antagonist -95.4
CCOc1ccc(-c2nn3c(-c4ccc(F)cc4)nnc3s2)cc1	DRD3 antagonist -64 (no result: B2AR arrestin)
CCOc1ccc(NC(=O)N(C)CCc2c(C)nn(C)c2C)cc1	none (no result: a7 integrin act, B2AR arrestin, DRD3 antagonist)
O=C(CCS(=O)(=O)c1ccc(Br)s1)NC1CCCC1	none
Cc1ccc(N2CCN(CC3CC=CCC3)CC2)cc1 (configuration not stated)	DRD3 antagonist -141.4
COc1ccccc1NC1=NCC(=O)N1Cc1ccccc1	none
COC(=O)[C@H]1[C@H]2C[C@H]3c4[nH]c5ccccc5c4CCN3C[C@H]2CC[C@@H]1O	DRD3 antagonist -132 (no result: a7 integrin act)
O=S(=O)(c1ccc(Cl)s1)N1CCN(CCc2ccccc2)CC1	none
O=[N+]([O-])c1ccc(Nc2ccc3ccccc3c2)nc1	DRD3 antagonist -107
CC1CCN(CCc2nc3cc(NS(=O)(=O)c4ccc(F)cc4)ccc3n2C)CC1	DRD3 antagonist -70
CC(OC(=O)CC1CCCC1)C(=O)Nc1ccc(Cl)cn1 (configuration not stated)	DRD3 antagonist -54
COc1cc(C#Cc2c(-c3cncn3C)n(C)c3ccc(-c4ccc5cc[nH]c5c4)cc23)cc(OC)c1	none
CCn1c(=O)c2c(nc(SCC(=O)N3CCC(C)CC3)n2C)n(C)c1=O	none
CCCN(CCC)CC(O)Cn1cc(/C=C/C(=O)c2ccc(OCC)cc2)c2ccccc21 (configuration not stated)	none (no result: a7 integrin act, B2AR arrestin, DRD3 antagonist)
Cc1cc(C(=O)CSc2nc3ccc(Cl)cc3[nH]2)c(C)n1C	D3 ag 33
Cc1ccc(NC(=O)CN2CCc3ccccc3C2)cc1F	DRD3 antagonist -85
O=c1oc2c(-c3cccc(F)c3)cc(O)cc2s1	a7 integrin act 4µM
COP(=O)(OC)OC(C(=O)c1ccccc1)c1ccc(Cl)cc1 (configuration not stated)	none (no result: IDH1 R132H inh, a7 integrin act, B2AR arrestin)
CCCCCOc1ccccc1CN1C(=O)C(=O)c2cc(C)ccc21	none (no result: a7 integrin act, B2AR arrestin, DRD3 antagonist)
CC(C)NCC(O)c1ccc(O)c(O)c1 (configuration not stated)	D3 ag 39! (no result: a7 integrin act, B2AR arrestin)
